Source: PubChem
Hits are enriched below; roughly 1.3% of the tested compounds scored in any of these assays.
cardiac RTF act – increases calcium sensitivity of human cardiac regulated thin filaments; hit rate 0.24% among 340,000; IANBD-labeled TnC RTF fluorescence at EC20 calcium; 0% EC20 calcium, 100% full calcium; P19429+P45379; activation, % at 7.2 µM; AID 493008;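 active means activation above the mean over all tested compounds plus 3 SD, cut at about 30% in these data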;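 further: rise in fluorescence read as greater calcium sensitivity of cardiac thin filaments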
Keap1-Nrf2 PPI – Keap1-Nrf2 (human) interaction inhibition. hit rate 0.15% among 340,000. Keap1 Kelch-Nrf2 peptide fluorescence polarization, 1536-well. inhibition, % at 9.4 µM. Q14145; in the data active means inhibition above about 12%; inconclusive means no clear call, values can overlap the other calls; inactive means below about 7.3%;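 further: human Keap1 Kelch domain with fluorescein labeled Nrf2 9mer peptide probe; 0% = neutral control wells and 100% = peptide positive control; higher means more block of Keap1 binding to Nrf2 peptide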
Target sequence (Q14145 whole entry, looked up, the tested form may be a part): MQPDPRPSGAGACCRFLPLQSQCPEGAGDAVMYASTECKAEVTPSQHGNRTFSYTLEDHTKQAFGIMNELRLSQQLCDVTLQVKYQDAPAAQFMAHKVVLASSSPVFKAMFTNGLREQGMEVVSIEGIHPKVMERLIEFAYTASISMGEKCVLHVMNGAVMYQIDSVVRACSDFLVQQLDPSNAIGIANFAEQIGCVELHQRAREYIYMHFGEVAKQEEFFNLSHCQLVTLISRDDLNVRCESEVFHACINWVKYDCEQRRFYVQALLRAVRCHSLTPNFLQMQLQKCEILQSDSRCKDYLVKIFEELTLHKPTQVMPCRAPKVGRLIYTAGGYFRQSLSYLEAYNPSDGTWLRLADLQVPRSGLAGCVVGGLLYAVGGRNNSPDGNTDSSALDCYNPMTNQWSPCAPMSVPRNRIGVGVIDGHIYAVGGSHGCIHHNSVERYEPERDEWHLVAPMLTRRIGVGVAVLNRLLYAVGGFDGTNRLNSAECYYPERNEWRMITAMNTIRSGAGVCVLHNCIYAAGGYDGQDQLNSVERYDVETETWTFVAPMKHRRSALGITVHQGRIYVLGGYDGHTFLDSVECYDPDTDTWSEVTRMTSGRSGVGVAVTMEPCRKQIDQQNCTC
eLon inh – E. coli protease La inhibition; P0A9M0; purified E. coli Lon protease, fluorescence polarization; inhibition, % at 7.94 µM; hit rate 0.42% among 360,000; in the data active means inhibition above about 13%, passing the limit was not always enough;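 further: 0% = enzyme with probe and DMSO and 100% = no enzyme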
Cardiac RTF inh – cardiac RTF calcium desensitization; hit rate 0.12% among 340,000; IANBD-labeled cardiac RTF, Ca2+ fluorescence; inhibition, % at 7.15 µM; AID 493244;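 active means inhibition above the mean inhibition of all tested compounds plus 3 SD, cut at about 17% in these data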;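 further: assay run at fixed EC70 calcium of 1.6 mM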
LANA DNA inh – KSHV C-LANA DNA binding inhibition; AID 504423; inhibition, % at 9 µM; MBP-C-LANA/FAM-LBS DNA binding, fluorescence polarization; hit rate 0.078% among 340,000;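 active means highest replicate inhibition at or above 60% at 9 µM, even if other replicates fall short; inactive means all replicates below 60% inhibition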;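 further: 0% = neutral control wells and 100% = 4 µM acridine orange control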
LANA-H2B inh – blocks KSHV LANA binding to histone H2A/H2B. Q9QR71. cell-free LANA-H2A/H2B peptide, fluorescence polarization. inhibition, % (concentration not given with the values). hit rate 0.6% among 320,000; in the data active means inhibition mostly above about 10%, no sharp cut-off; inactive means mostly below about 6.7%
* = called active by the depositor; i = inactive; ? = inconclusive; / = not tested or not shown; + = active, no number; ! = a repeat was not active.

SMILES | cardiac RTF act | Keap1-Nrf2 PPI | eLon inh | Cardiac RTF inh | LANA DNA inh | LANA-H2B inh
O=C(c1cccc([N+](=O)[O-])c1)c1ccc2c(c1)OCCOCCOCCOCCO2 | / | / | -11 | / | / | 13*
Cc1cccc(Nc2ncccc2C(=O)O)c1C | -7 | -5 | -4 | -3 | 0 | 59*!
O=C(c1cccc(-c2ccccc2F)c1)N1CC[C@@H](N2CCC(O)CC2)[C@H](O)C1 | -1 | -1 | -12 | -13 | 0 | -16
Cc1ccc(NC(=O)COC(=O)c2ccc([N+](=O)[O-])o2)cc1S(=O)(=O)N1CCCCC1 | 6 | -6 | 14 | -2 | 1 | 2
Nc1ncnc2c1ncn2[C@@H]1O[C@H](CNCc2ccc(-c3cc(C(F)(F)F)ccc3Cl)o2)[C@@H](O)[C@H]1O | -3 | -7 | 1 | 1 | 1 | /
COc1ccc(CCNC(=O)c2ccc(CS(=O)Cc3ccc(C)cc3)o2)cc1OC (stereo unspecified) | -9 | 1 | 3 | 0 | -1 | 5
CC(Cl)C(=O)NN=C(c1ccccc1)c1ccccc1 (stereo unspecified) | 4 | -1 | -3 | -2 | -1 | 1
O=C(COC(=O)c1cncc(Br)c1)NC12CC3CC(CC(C3)C1)C2 | / | / | -24 | / | / | 20*
COc1cccc2cc(C(C)N(CCCN3CCOCC3)C(=S)Nc3cccc(C)c3)oc12 (stereo unspecified) | 0 | -2 | -13 | -13 | 0 | 13*
CCn1cc(/C=C/c2cc[n+](C)cc2)c2ccccc21 | 371* | -186 | -273 | -427 | -22 | -210
CN(C)CCCNC(=O)C[C@H]1C[C@H](C(=O)N2CCCCC2)[C@@]2(CCc3ccccc3)c3[nH]c4ccc(Cl)cc4c3CCN2C1=O | -2 | -1 | -5 | -2 | 0 | /
CC(C)(C)C1CCNC(=O)CC1 (stereo unspecified) | / | / | 1 | / | / | /
Cc1nc(C(=O)N2CCc3c([nH]c4ccccc34)C2c2cc(F)ccc2F)cs1 (stereo unspecified) | -1 | -3 | -4 | 0 | 0 | 16*
Cc1ccccc1Nc1nnc(SCc2cc([N+](=O)[O-])cc3c2OCOC3)s1 | 6 | 0 | 2 | -5 | 0 | 24*
COc1cc(CCC(=O)OCC(=O)Nc2c(Cl)cccc2Cl)cc(OC)c1OC | -1 | -3 | -8 | -6 | 0 | 10
COc1cccc(NC(=S)N(CCc2c(C)[nH]c3ccc(C)cc23)Cc2cccs2)c1 | 0 | -3 | -10 | -4 | 0 | 7
COc1ccc(N2CC(C(=O)NCCC3=CCCCC3)CC2=O)c(OC)c1 (stereo unspecified) | 4 | 1 | -8 | -12 | -1 | 0
COc1ccc(CCNC(=O)c2cccn2C)cc1 | 1 | 1 | -6 | -8 | 0 | 30*
Cc1ccccc1SCCNC(=O)c1ccccc1Br | -1 | -6 | -3 | -1 | 0 | 3
COc1ccc(NC(=O)CN(C)C(=O)C(Sc2ccccc2)c2ccccc2)cc1 (stereo unspecified) | -3 | -1 | -3 | -7 | 2 | 60*
COC(=O)CN(c1nc(C)c(Br)c(OC)n1)S(=O)(=O)c1ccc(C)cc1 | 7 | -2 | -4 | -13 | 0 | -2
C=CCn1c(C)c(/C=C/c2cc[n+](C)cc2)c2ccccc21 | 114* | -171 | i | -149 | -50 | -220
Cc1cccc(Nc2nnc(SCC(=O)c3c(N)n(C4CC4)c(=O)[nH]c3=O)s2)c1 | -1 | 3 | -8 | 6 | 1 | -9
O=C1CCc2cc(S(=O)(=O)NCc3ccc(F)cc3)cc3c2N1CCC3 | -8 | -3 | 5 | -6 | 0 | -4
CCOC(=O)C1=C(O)/C(=C/c2cn(CC(=O)NCC3CCCO3)c3ccccc23)SC1=Nc1ccc(C)cc1 (stereo unspecified) | 135* | -7 | -6 | -20 | 21 | -1
SMILES | cardiac RTF act | Keap1-Nrf2 PPI | eLon inh | Cardiac RTF inh | LANA DNA inh | LANA-H2B inh
CCOc1ccc(N2C(=O)CC(C(C)c3ccccc3)C2=O)cc1 (stereo unspecified) | 2 | 1 | 0 | 2 | 3 | 5
Cc1c(Cl)cccc1N(CC(=O)N1CCCCCC1)S(C)(=O)=O | 0 | 3 | -1 | -3 | 2 | -5
C=CCOc1ccc(/C(O)=C2/C(=O)C(=O)N(CCCN3CCOCC3)C2c2ccc(OC)cc2)cc1 (stereo unspecified) | 1 | -2 | -11 | 4 | 1 | 16*
N#C/C(=C/c1ccc(N2CCCCC2)o1)C(=O)Nc1ccc(Cl)cc1 | 41* | -11 | i | -110 | 1 | -11
COC(=O)c1[nH]c2ccc(F)cc2c1NC(=O)C1=COCCO1 | 0 | 0 | 0 | 0 | -1 | 11*
CCOc1ccc(N(C)S(=O)(=O)c2ccc(-c3ccc(=O)[nH]n3)s2)cc1 | -1 | -2 | -8 | 4 | 1 | 15*
Fc1ccc(COc2ccc(C(=S)N3CCCC3)cc2)cc1 | -1 | 0 | 1 | -5 | 0 | 22*
CCOc1ccc(Nc2ccc(N)c(S(=O)(=O)O)c2)cc1 | -3 | 7 | 1 | -2 | 88* | /
N#CC1(NC(=O)COC(=O)c2nc(Cl)c(Cl)c(N)c2Cl)CCCCC1 | 7 | -6 | -5 | -6 | 0 | 14*
CCN(c1ccccc1)S(=O)(=O)c1ccc(OC)c(NC(=O)CN(C)C)c1 | -1 | 0 | 6 | -7 | 0 | 94*
Cc1c(NS(=O)(=O)c2ccc(Cl)c(C(=O)OC(C)C(=O)NCc3ccco3)c2)c(=O)n(-c2ccccc2)n1C (stereo unspecified) | 6 | -3 | 3 | -6 | -1 | 0
Oc1sc(C=Nc2ccccc2)c2ccccc12 | 75* | -12 | -170 | -111 | 2 | -6
COc1cc(OC)c(OC)cc1/C=C/C(=O)c1ccc(NS(=O)(=O)c2ccc(C)cc2)cc1 | 35* | -5 | -97 | -29 | 0 | 0
COc1ccc(C(=O)N=c2sc3ccccc3n2C)cc1OC | 7 | 1 | 13 | 5 | -1 | -2
Cc1cc2c(cn1)C(CCC#N)(CCC#N)c1ccccc1-2 | 1 | 2 | -2 | -1 | 0 | -3
CC(=O)Nc1cc2c(cc1NC(=O)Cn1nc(-c3ccccc3)ccc1=O)OCCO2 | 4 | -4 | 2 | -8 | -1 | 3
COc1ccc(Cl)cc1C(=O)N1CCN(Cc2ccc3c(c2)OCO3)CC1 | 1 | -3 | 1 | -6 | -2 | 14*
Cc1cc(CSC(=N)N)c(CSC(=N)N)cc1C | 7 | -6 | -1 | -2 | -2 | 19*
COC(=O)C1CC2(C(=O)OC)CC(C(=O)OC)(CC(C(=O)OC)C2=O)C1=O (stereo unspecified) | 4 | -1 | 13 | -1 | 8 | /
O=C(Nc1ccccc1C(=O)O)c1cccc(S(=O)(=O)Nc2ccc(Br)cc2)c1 | -4 | -3 | -7 | -4 | 1 | 19*
